This note sets out measurements from ChEMBL document CHEMBL1157539, “Thousands of chemical starting points for antimalarial lead identification” (Nature, 2010).

Each structure is given as a SMILES string.

The first assay relates to Plasmodium falciparum. In words: GSK_TCMDC: Inhibition of Plasmodium falciparum 3D7 in whole red blood cells, using parasite LDH activity as an index of growth. Test compounds present at 2uM. The class given is functional.
As to `CC(=O)Nc1ccc(CN2CCC(NC(=O)c3ccc(-c4cccc(C(F)(F)F)c4)s3)CC2)cc1.O=C(O)C(F)(F)F`, the Inhibition – broadly, the change of the read-out against control, counted positive when it falls – is 100%.

Compound `COc1cccc(OC)c1CN1CCC(N(C)CCCCCCCCCN2CCC(OC(=O)Nc3ccccc3-c3ccccc3)CC2)CC1` displayed an Inhibition of 98%.

Compound `N#Cc1ccc(N/C(=N\c2ccc(-c3ccccc3)cc2)NC2CCCc3ccccc32)c(O)c1` (centres undefined) registered an Inhibition of 99%.

As for `Cc1ccc(NC(=O)Nc2ccc(Cl)c(C(F)(F)F)c2)cc1-c1ccc(C(=O)Nc2ccncc2)cc1`, the Inhibition amounted to 99%.

The subject of another assay is Plasmodium falciparum. Kind of assay: GSK_TCMDC: Inhibition of Plasmodium falciparum Dd2 in whole red blood cells, using parasite LDH activity as an index of growth. Test compounds present at 2uM. The class given is functional.
As to `CCc1cn(C)c2c(N3CCCC3=O)cc(C(=O)N[C@@H](Cc3ccccc3)[C@H](O)CNC3CCCCC3)cc12`, the Inhibition was 98%.

Compound `Oc1ccc2ccccc2c1C=NNc1nc(=Nc2ccccc2)nc(N2CCOCC2)[nH]1` came in with an Inhibition of 49%.

On to `CC1N=C(N)N=C(N)N1OCc1cccc2ccccc12` (centres undefined), for which the Inhibition was found to be 4%.

The compound `CC(C)NCc1cccc(-c2ccc(-c3nc4cc(C(F)(F)F)ccc4[nH]3)cc2)c1.O=C(O)C(F)(F)F` gave an Inhibition of 96%.

Turning to `COc1ccc2nc(-c3ccccc3)cc(N/N=C/c3ccc([N+](=O)[O-])o3)c2c1`, the Inhibition stood at 99%.

Compound `CCS[C@@H]1O[C@H](COC(=O)c2ccccc2)[C@H](OC(=O)c2ccccc2)[C@H](OC(=O)c2ccccc2)[C@H]1OC(=O)c1ccccc1` displayed an Inhibition of 52%.

`CS(=O)(=O)c1ccc(CNCc2cccc(-c3cccc(-c4nc5cc(C(F)(F)F)ccc5[nH]4)c3)c2)cc1.O=C(O)C(F)(F)F`: the Inhibition was determined as 96%.

In the case of `COc1cc(NCC(C)CNCc2cn(Cc3ccccc3)c3ccccc23)nc2ccccc12` (centres undefined), the Inhibition was 55%.

With `O=C(NCc1ccco1)c1ccc(CN2CCN(C(c3ccccc3)c3ccccc3)CC2)cc1`, the Inhibition was found to be 92%.

On to `CCCCCc1cc(OC(=O)CCCN(CC)CC)c2c(c1)OC(C)(C)C=C2C1=CCN(Cc2ccc3ccccc3c2)CC1`, for which the Inhibition came to 92%.

`CN1CCC(C(=O)N(Cc2ccc(-c3ccc(CNCCc4ccc(S(C)(=O)=O)cc4)cn3)cc2)C2Cc3ccccc3C2)CC1.O=C(O)C(F)(F)F`: the Inhibition is on record as 49%.

For the compound `CCOc1ccccc1CNc1nccc(NCc2ccc(Cl)cc2Cl)n1`, the Inhibition is 58%.

`O=C(/C=C/c1ccc(Cl)c(Cl)c1)NCCCCCN1CCC(NC(=S)Nc2ccc(Cl)c(Cl)c2)CC1` registered an Inhibition of 65%.

`COc1cccc2sc(Nc3nc(-c4ccccn4)cs3)nc12` returned an Inhibition of 76%.

In turn, `CN(CCCc1c[nH]c2ccccc12)CCC1CCC(NC(=O)/C=C/c2ccc(Cl)c(Cl)c2)CC1` (centres undefined) returned an Inhibition of 63%.

Compound `CC(C)N1CCC(Oc2ccc(CN3CCN(C(c4ccccc4)c4ccc(Cl)cc4)CC3)cc2)CC1.Cl` (centres undefined) displayed an Inhibition of 46%.

The compound `CCCCSc1c(CNCCCCCCNCc2ccc3ccccc3c2SCCCC)ccc2ccccc12.CS(=O)(=O)O` came in with an Inhibition of 62%.

Take `O=C(/C=C/c1cccc(Br)c1)NCCCCCN1CCC(c2c[nH]c3ccccc23)CC1`: the Inhibition is 15%.

`Nc1nonc1-c1nc2c(-c3cccc(Cl)c3)nccc2n1CCCNC(=O)Cc1ccc(Cl)cc1`: the Inhibition stood at 92%.

`Cc1cc(C(=O)Nc2ccc3c(c2)CCN3C2CCN(Cc3csc4ccccc34)C2)no1` (centres undefined) gave an Inhibition of 96%.

As for `COc1cccc(OC)c1C(=O)N1CCC2(CC1)C(=O)N(CC(=O)NC1CCCCC1)CN2c1ccccc1`, the Inhibition is given as 91%.

`COc1ccc2c(NN=Cc3ccc(F)cc3)ccnc2c1` registered an Inhibition of 99%.

As for `CCNc1cc(C(=O)N[C@@H](Cc2ccccc2)[C@H](O)CNC(C)(C)c2cccc(OC)c2)cc(N2CCCC2=O)c1.O=CO`, the Inhibition is on record as 99%.

Turning to `COc1ccc2nccc([C@@H](O)CN3CCC(NC(=O)C(c4cc5ccccc5o4)N4CCN(c5ccc(F)cc5)CC4)CC3)c2c1` (some centres undefined), the Inhibition was 98%.

In turn, `O=C(O)c1ccc(NC(=O)C2CC(=O)N(Cc3ccc(Cl)cc3)C(=Nc3ccc(Cl)cc3)S2)cc1` (centres undefined) yielded an Inhibition of 95%.

Regarding `O=C(Nc1ccc(-c2ccccc2)cc1)Nc1cccc(Cn2cnc(N3CCCNCC3)cc2=O)c1.O=C(O)C(F)(F)F`, the Inhibition is 13%.

For `COc1cccc2c(N/N=C/c3cccc([N+](=O)[O-])c3)ccnc12`, the Inhibition was 47%.

As for `COc1cc2ccccc2cc1CCNCCCCNCCc1cc2ccccc2cc1OC.CS(=O)(=O)O`, the Inhibition was 38%.

`O=C(Nc1ccc2c(c1)CN(Cc1ccc(N3CCCC3)o1)CCC2)c1ccoc1.O=CO` displayed an Inhibition of 76%.

`CC(=O)NCCNc1nccc(N2CCc3ncnc(Nc4ccc(OCc5cccc(F)c5)c(Cl)c4)c3C2)n1`: the Inhibition amounted to 100%.

On to `COc1cc2nc(NCCc3ccccc3)nc(NCc3cnn(C)c3C)c2cc1OC`, for which the Inhibition is recorded as 94%.

As for `CCCCOc1ccc(-c2nc3ccccc3[nH]2)cc1`, the Inhibition is reported as 82%.

In turn, `Cc1cc(OCCCN2CCC(NS(=O)(=O)c3cc(Br)c(Cl)s3)CC2)c2ccccc2n1` came in with an Inhibition of 39%.

As to `CC(C)c1ccc(NC(=O)c2cccc(CN3CCCN(CC4CCCCC4)CC3)c2)cc1.O=C(O)C(F)(F)F`, the Inhibition is reported as 59%.

As to `CN1CCN(c2ccnc3ccc(NC(=O)Nc4ccc5c(c4)CCC5=O)cc23)CC1`, the Inhibition came to 67%.

For `CC(=O)Nc1ccc2[nH]cc(C3CCN(CCC4CCN(C(=O)/C=C/c5ccc(Cl)c(Cl)c5)CC4)CC3)c2c1`, the Inhibition is on record as 7%.

In turn, `CC(=O)Nc1ccc(CN2CCC(NC(=O)c3ccc(-c4cccc(C(F)(F)F)c4)s3)CC2)cc1.O=C(O)C(F)(F)F` gave an Inhibition of 16%.

`COc1cccc(OC)c1CN1CCC(N(C)CCCCCCCCCN2CCC(OC(=O)Nc3ccccc3-c3ccccc3)CC2)CC1` registered an Inhibition of 98%.

Consider `N#Cc1ccc(N/C(=N\c2ccc(-c3ccccc3)cc2)NC2CCCc3ccccc32)c(O)c1` (centres undefined), for which the Inhibition worked out at 98%.

For `Cc1ccc(NC(=O)Nc2ccc(Cl)c(C(F)(F)F)c2)cc1-c1ccc(C(=O)Nc2ccncc2)cc1`, the Inhibition is 99%.
